Laboratory results reported in PubChem BioAssay (NCI).
Compounds without any hit were thinned out: in the full panel of roughly 79,000, 15% have a hit. A number with no mark means an inactive call. No stated cut-off is given here; in the data, active means growth inhibition above about 70%; inactive means the rest. *1 amine or outer side, *2 acyl side, *3 side chain or, on linkers, in order; H or OH if unused. Where a SMILES comes first, the peptide text is derived from it. [ ]: non-standard residue; d: D form. X8 = C=CCC(O[*:1])C(=O)[*:2]; NMeV = CN[CH](C(=O)O)C(C)C; NMeA = CN[CH](C)C(=O)O; βAla = NCCC(=O)O

assay: NCI Yeast Anticancer Drug Screen. Data for the rad50 strain (AID 155);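 further: 0% = growth of vehicle-only cultures of the same strain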; settings: S. cerevisiae rad50 strain growth inhibition; at 50.0 µM; hits give high values
Procedure, shortened: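 Yeast carrying a defined DNA repair defect were exposed to test compounds, and growth was compared with vehicle-treated controls to give percent inhibition.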

Structure (SMILES) | growth inhibition [%]
CCC1SCC(C)(C)NC1=O (stereo not given) | 4.9
CCOc1ccccc1NC(=O)C(=O)c1c(O)c2ccc(O)cc2oc1=O | 25.7
CC[N+](C)(C)c1ccc(/C=C(/C#N)C(=O)OC)cc1 | 7.55
Cc1c(O)c2ccc3ccccc3c2oc1=O | 5.4
CCOC(=O)CCCOc1ccccc1 | 24.4
CSc1ncc(C#N)c2nc(-c3ccccc3)nn12 | 5.6
CCOc1ccc2nc(NC(=O)C(=O)C(C(=O)c3ccccc3-c3ccccc3)C3OC(=O)c4ccccc43)sc2c1 (stereo not given) | -18.7
CC12CC(=O)NC(=O)N1CCS2 (stereo not given) | 3.7
CCOC(=O)C(=O)/C(=C/N1CCNC1=S)C(=O)OCC | -28.6
CC1(C)OC2C(C3N(c4ccccc4)CCN3c3ccccc3)OC(n3ccc(=O)[nH]c3=O)C2O1 (stereo not given) | -37.4
C=CCC1OC(=O)CCNC(=O)C(C)N(C)C(=O)C(C(C)C)N(C)C(=O)C(C(C)CC)NC(=O)C2CCCN2C1=O (stereo not given) (cyclo([X8]PI[NMeV][NMeA][βAla]); configuration not given here) | 15.3
CC1N(/N=C/c2ccccc2)C(c2ccccc2)C(c2ccccc2)N1/N=C/c1ccccc1 (stereo not given) | 11.4
ClCCOCc1ccc(Cl)cc1Cl | 24.6
CCOC(=O)OC1CC2CC(OC(=O)OCC)c3cccc(Br)c3C2c2ccccc21 (stereo not given) | 25.1
Cc1ccc(C)c2c(CC(=O)O)c[nH]c12 | -4.35
